The source of these data is PubChem BioAssay (NCATS).

Assay [1] deals with Lysosomal acid glucosylceramidase (Homo sapiens) (UniProt P04062). The assay can be described thus: Glucocerebrosidase-p2 (AID 348; in the data active means potency below about 10 µM; further: potency means the concentration at half of the fitted maximal effect). Particulars: purified GBA, blue fluorogenic substrate, 40 min. The method in brief: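 Normal human glucocerebrosidase (0.2 nM) with blue fluorogenic substrate (80 uM final) in citrate/phosphate pH 5.9 with 10mM sodium taurocholate, 0.01% tween-20; 40 min RT, NaOH/glycine stop; fluorescence Ex 365/Em 440; AC50 from a titration from 0.6 nM upwards.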
Lysosomal acid glucosylceramidase (Homo sapiens), sequence (P04062 whole entry, looked up): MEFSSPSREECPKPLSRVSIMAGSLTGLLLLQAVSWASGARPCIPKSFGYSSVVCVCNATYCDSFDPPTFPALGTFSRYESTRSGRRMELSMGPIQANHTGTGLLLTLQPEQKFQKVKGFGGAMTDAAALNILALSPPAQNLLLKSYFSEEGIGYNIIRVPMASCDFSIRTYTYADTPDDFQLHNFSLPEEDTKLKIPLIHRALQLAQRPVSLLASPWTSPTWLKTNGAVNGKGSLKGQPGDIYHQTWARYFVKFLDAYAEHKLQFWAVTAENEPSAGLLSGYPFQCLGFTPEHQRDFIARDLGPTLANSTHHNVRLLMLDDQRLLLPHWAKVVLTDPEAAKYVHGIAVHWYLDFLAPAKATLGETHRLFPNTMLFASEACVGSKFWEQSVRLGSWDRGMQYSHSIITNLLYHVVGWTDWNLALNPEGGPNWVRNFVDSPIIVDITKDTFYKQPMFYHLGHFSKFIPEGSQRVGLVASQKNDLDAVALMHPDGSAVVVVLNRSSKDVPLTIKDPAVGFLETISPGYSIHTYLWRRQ

The nature of assay [2]: AP1 Signaling Pathway (AID 357; active means well fitted curve in either direction with a large enough effect, not every such curve was filed as active;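 further: ME-180 reporter cells stimulated with EGF at its EC50 level; on the % scale 0 is the no-effect control and ±100 the full control effect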). Particulars: ME-180 AP-1-bla reporter, EGF-induced, beta-lactamase ratio, 5 h; at 7.69 µM (top of the series) unless noted. A digest of the protocol: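 AP-1-bla ME-180 cells, Opti-MEM + 0.5% dialyzed FBS, plated overnight 37 °C. Cpd titration + EC50 EGF, 5 h 37 °C. CCF4 2.5 h RT; ex 405, em 460/530 ratio → %activity, AC50.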
Assay [3] concerns the target Cytochrome P450 1A2 (Homo sapiens) (UniProt P05177). The assay is described as follows: p450-cyp1a2 (AID 410; calls by dose curve; further: potency means the concentration at half of the fitted maximal effect). The settings on record: recombinant CYP1A2, luciferin-ME demethylation, luminescence; series mostly up to 57 µM. The method in brief: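 20nM CYP1A2, 100uM Luciferin-ME (=Km), 100mM KPO4; cpd 10 min RT; +NADPH regen, 60 min RT; stop/detect 20 min; luminescence. Normalized to furafylline 57 uM = full inhibition.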

The nature of assay [4]: NFAT Signaling Pathway (AID 444; active means well fitted curve in either direction with a large enough effect, not every such curve was filed as active;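 further: carbachol stimulus at about its EC50 of 1 µM final; on the % scale 0 is the no-effect control and ±100 the full control effect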). Particulars: Jurkat NFAT-bla M1, carbachol, beta-lactamase ratio, 5 h; at 7.69 µM (top of the series) unless noted. The method in brief: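 Jurkat cells with NFAT-driven β-lactamase reporter and co-expressed M1 receptor, stimulated with carbachol (final 1 uM, ~EC50), compound titration, 5 h at 37 °C. CCF4 loaded 1 h at RT; 460/530 nm ratio gave %activity and AC50.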

Assay [5] can be described thus: Stat Signaling Pathway (AID 446; active means well fitted curve in either direction with a large enough effect, not every such curve was filed as active;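 further: ME-180 cervical cancer cells given 40 pM IL-6 alongside compound; SIE-controlled beta-lactamase reporter measured as 460/530 nm FRET emission ratio; on the % scale 0 is the no-effect control and ±100 the full control effect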). Particulars: ME-180 (cervical carcinoma) SIE beta-lactamase reporter, IL-6 stimulated, 5 h; at 7.69 µM (top of the series) unless noted. The method in brief:
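Compound effects on IL-6-induced STAT reporter activity were measured in ME-180 cells. After overnight culture, cells were co-treated with 40 pM IL-6 for 5 hrs before beta-lactamase substrate loading at room temperature.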

In assay [6] the target is Glucocorticoid receptor (Homo sapiens) (UniProt P04150). The assay can be described thus: GR-GFP Redistribution (AID 450;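 active means compounds whose dose series gives a full or clear partial fitted curve of increased nuclear translocation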; further: potency means the concentration at half of the fitted maximal effect). The settings on record: U2OS GR-GFP nuclear translocation, laser cytometry, 2 h.
Glucocorticoid receptor (Homo sapiens), sequence (P04150 whole entry, looked up, the tested form may be a part): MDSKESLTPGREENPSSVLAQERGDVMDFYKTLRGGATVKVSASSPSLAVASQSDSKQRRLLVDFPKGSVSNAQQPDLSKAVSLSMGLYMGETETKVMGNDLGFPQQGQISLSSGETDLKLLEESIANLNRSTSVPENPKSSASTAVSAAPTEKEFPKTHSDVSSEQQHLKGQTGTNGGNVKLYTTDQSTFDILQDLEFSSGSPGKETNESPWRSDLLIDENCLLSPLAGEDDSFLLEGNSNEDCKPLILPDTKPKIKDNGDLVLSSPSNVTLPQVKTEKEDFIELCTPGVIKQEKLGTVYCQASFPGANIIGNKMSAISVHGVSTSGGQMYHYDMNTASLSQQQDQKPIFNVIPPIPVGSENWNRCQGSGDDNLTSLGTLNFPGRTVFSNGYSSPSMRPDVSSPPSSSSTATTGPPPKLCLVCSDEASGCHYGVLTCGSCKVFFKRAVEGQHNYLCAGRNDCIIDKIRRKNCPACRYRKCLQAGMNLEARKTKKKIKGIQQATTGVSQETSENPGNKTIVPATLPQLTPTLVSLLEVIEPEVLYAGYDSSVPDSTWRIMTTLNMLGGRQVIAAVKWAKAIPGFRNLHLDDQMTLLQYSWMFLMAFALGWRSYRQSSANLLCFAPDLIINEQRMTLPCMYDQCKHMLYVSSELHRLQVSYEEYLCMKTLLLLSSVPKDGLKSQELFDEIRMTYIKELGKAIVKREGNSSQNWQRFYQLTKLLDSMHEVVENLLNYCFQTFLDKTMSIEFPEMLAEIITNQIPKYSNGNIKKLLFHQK
The target is the same in assay [7]. The assay is described as follows: GR-EFC Redistribution (AID 451; calls by dose curve; further: potency means the concentration at half of the fitted maximal effect). The settings on record: CHO-K1 GR-EFC translocation, beta-gal luminescence, 2 h. The method in brief: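 CHO-K1 cells expressing nuclear EA and GR-ED fragments of b-gal; compounds titrated up to 46 uM final, 2 h at 37 C. GR nuclear translocation read as complemented b-gal luminescence after 1 h RT detection.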

Assay [8] concerns the target Mitogen-activated protein kinase 10 (Mus musculus) (UniProt Q61831). The assay can be described thus: JNK3 AlphaScreen Assay (AID 530; active means well fitted curve in either direction with a large enough effect, not every such curve was filed as active;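 further: kinase came from lysate of stimulated human HepG2 cells; signal reports phosphorylation of biotinylated GST-cJun 1-79 at Ser73 with 10 µM ATP; on the % scale 0 is the no-effect control and ±100 the full control effect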). The settings on record: JNK3 lysate, c-Jun phosphorylation; series mostly up to 57.1 µM. The method in brief: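 HepG2 lysate (IL-1b/TNFa pre-activated) + biotin-GST-cJun 1-79 + anti-pSer73 cJun; cpd titration, 15 min RT; ATP 10 uM start; Tris pH 7.6, MgCl2, DTT, vanadate; beads in EDTA buffer; AlphaScreen.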

The target in assay [9] is 3',5'-cyclic-AMP phosphodiesterase 4B (Homo sapiens) (UniProt Q07343). The assay is described as follows: qHTS Assay for Inhibitors of PDE-IV (AID 607; active means well fitted activation curve with a large enough effect in the main read-out, with a control signal flat, not every such curve was filed as active; further: % of control where 0% means no effect). The settings on record: HEK293 ACTOne CNG channel cells, membrane potential fluorescence; series mostly up to 22.9 µM. A digest of the protocol: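 ACTOne HEK293 cells carry a modified cAMP-gated CNG channel and express endogenous PDE4; plated 1000 cells/well, compounds up to 22.9 uM final. Membrane-potential dye fluorescence (ex 535/em 590) was read; parental cells received 10 uM forskolin + 100 uM RO 20-1724.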
3',5'-cyclic-AMP phosphodiesterase 4B (Homo sapiens), sequence (Q07343 whole entry, looked up): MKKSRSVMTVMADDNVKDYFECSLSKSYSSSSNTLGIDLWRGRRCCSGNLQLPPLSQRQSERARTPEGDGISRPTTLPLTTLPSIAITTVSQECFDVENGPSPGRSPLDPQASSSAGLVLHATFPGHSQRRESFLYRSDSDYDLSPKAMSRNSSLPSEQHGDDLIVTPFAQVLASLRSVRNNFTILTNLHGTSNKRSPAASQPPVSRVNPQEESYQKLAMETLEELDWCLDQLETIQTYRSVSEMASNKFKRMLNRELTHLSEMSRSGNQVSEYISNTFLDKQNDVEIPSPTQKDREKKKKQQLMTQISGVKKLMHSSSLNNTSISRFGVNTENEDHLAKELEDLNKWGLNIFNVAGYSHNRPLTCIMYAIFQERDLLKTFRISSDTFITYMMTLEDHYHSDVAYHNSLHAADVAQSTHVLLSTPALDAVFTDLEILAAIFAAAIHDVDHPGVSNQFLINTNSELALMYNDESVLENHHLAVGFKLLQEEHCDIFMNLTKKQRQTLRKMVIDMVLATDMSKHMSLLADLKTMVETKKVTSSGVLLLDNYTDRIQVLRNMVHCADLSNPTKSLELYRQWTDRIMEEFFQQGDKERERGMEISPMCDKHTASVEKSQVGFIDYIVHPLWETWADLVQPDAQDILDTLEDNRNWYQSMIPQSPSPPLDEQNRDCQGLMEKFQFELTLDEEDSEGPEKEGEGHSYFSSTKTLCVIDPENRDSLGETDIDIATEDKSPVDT

The target of assay [10] is Cytochrome P450 3A4 (Homo sapiens) (UniProt P08684). The assay is described as follows: qHTS Assay for Activators of Cytochrome P450 3A4 (AID 885). Further: nearly all actives have a fitted effect of over 65% in size. Particulars: recombinant CYP3A4, Luciferin-PPXE luminescence, 60 min; series mostly up to 57.1 µM. The method in brief: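 CYP3A4 activity: Luciferin-PPXE O-dealkylation, 25uM substrate, 200mM KPO4, RT throughout. Read-out is luciferase luminescence; higher values reflect activation.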
Cytochrome P450 3A4 (Homo sapiens), sequence (P08684 whole entry, looked up): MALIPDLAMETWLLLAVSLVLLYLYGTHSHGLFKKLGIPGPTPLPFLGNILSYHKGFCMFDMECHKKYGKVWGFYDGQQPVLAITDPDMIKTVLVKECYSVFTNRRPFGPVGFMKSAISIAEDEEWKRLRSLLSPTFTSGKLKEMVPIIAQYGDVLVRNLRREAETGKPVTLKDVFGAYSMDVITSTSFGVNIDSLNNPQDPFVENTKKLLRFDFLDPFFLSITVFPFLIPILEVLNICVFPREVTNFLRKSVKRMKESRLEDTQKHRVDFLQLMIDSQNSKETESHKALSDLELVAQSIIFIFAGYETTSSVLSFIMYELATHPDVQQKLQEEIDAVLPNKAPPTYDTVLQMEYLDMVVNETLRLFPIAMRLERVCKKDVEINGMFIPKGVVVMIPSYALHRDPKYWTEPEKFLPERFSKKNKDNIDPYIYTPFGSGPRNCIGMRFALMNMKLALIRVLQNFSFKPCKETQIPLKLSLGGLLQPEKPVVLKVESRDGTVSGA

Assay [11] concerns the target Dual specificity protein kinase CLK4 (Homo sapiens) (UniProt Q9HAZ1). The assay can be described thus: qHTS Assay for Inhibitors of CDC-like Kinase 4 (Kinase-Glo Assay) (AID 1770). Further: on the % scale 0 is the no-effect control and ±100 the full control effect; nearly all actives have a fitted effect of over 65% in size. Particulars: recombinant Clk4, Kinase-Glo ATP depletion luminescence; series mostly up to 66.7 µM. A digest of the protocol:
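Substrate mix (RS peptide 100 uM, ATP 1 uM) dispensed, compound pinned in, then Clk4 added to 25 nM final. Incubated 4.5 h at RT; Kinase-Glo reagent added, luminescence read after 5 min.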

Assay [12] has the same target. The assay is described as follows: qHTS Assay for Inhibitors of CDC-like Kinase 4 (ADP-Glo Assay) (AID 1771). Further: on the % scale 0 is the no-effect control and ±100 the full control effect; nearly all actives have a fitted effect of over 70% in size. Particulars: recombinant CLK4, ADP-Glo luminescence; series mostly up to 80 µM. A digest of the protocol: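 25 nM Clk4, 100 uM RS peptide, 1 uM ATP (final); 2 mM MgCl2, 0.5 mM EGTA, 2.5 mM DTT, 0.01% Triton X-100; 1 hr RT. ADP-Glo readout: ATP depletion 45 min, conversion/luciferase 30 min, luminescence.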

Assay [13] shares this target. The assay is described as follows: qHTS Assay for Inhibitors of CDC-like Kinase 4 (ADP-FP Assay) (AID 1795).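 Further: recombinant human CLK4 phosphorylating RS repeat peptide at 1 µM ATP; on the % scale 0 is the no-effect control and ±100 the full control effect; nearly all actives have a fitted effect of over 60% in size.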 The settings on record: Transcreener ADP fluorescence polarization; series mostly up to 50 µM. The method in brief: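 Clk4 6.25 nM; RS peptide 100 uM; ATP 1 uM; 25 mM Tris pH 7.5, 10 mM MgCl2; 1 h reaction. ADP detected via antibody/orange tracer FP displacement; TG003 positive control.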

For assay [14], the target named is Ubiquitin carboxyl-terminal hydrolase 1 (Homo sapiens) (UniProt O94782). The assay can be described thus: Inhibitors of USP1/UAF1: Pilot qHTS (AID 504865).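 Further: rhodamine fluorescence freed from ubiquitin-rhodamine substrate followed over time; top concentration of the series differs between compounds; on the % scale 0 is the no-effect control and ±100 the full control effect; nearly all actives have a fitted effect of over 35% in size.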 Particulars: purified USP1/UAF1, Ub-rhodamine cleavage fluorescence; series mostly up to 54.9 µM. A digest of the protocol:
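In 50mM HEPES pH 7.8 containing 0.5mM EDTA, 1mM TCEP, 0.1 mg/ml BSA and 0.01% Tween-20, 1nM USP1/UAF1 is exposed to compound for 15 min, then Ub-Rho (150nM final) is added and fluorescence is read over time.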

Assay [15] can be described thus: Primary qHTS for small molecule stabilizers of the endoplasmic reticulum resident proteome: Secreted ER Calcium Modulated Protein (SERCaMP) assay (AID 1508630). Further: on the % scale 0 is the no-effect control and ±100 the full control effect. The settings on record: SH-SY5Y GLuc-SERCaMP (Gaussia luciferase released on ER calcium loss) secretion, thapsigargin, luminescence; series mostly up to 38.4 µM. The method in brief:
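The SH-SY5Y reporter protocol was run at 3 concentrations up to 38.3 uM (primary) or 11 concentrations (follow-up): 16 h compound, 100 nM thapsigargin for 4 h, then extracellular luciferase luminescence.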

Assay [16] concerns the target Cytochrome P450 3A4 (Homo sapiens) (UniProt P08684). The assay can be described thus: qHTS Assay for Inhibitors and Substrates of Cytochrome P450 3A4 (AID 884). Further: potency means the concentration at half of the fitted maximal effect; nearly all actives have a fitted effect of over 50% in size. Particulars: recombinant CYP3A4, Luciferin-PPXE luminescence; series mostly up to 57.1 µM. A digest of the protocol:
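Luminescent readout of luciferin produced by CYP3A4 (20 nM) dealkylation of Luciferin-PPXE, 25 uM (its KM). NADPH-driven reaction ran 60 min at RT after 10 min compound preincubation; data scaled to 57 uM ketoconazole as 100% inhibition.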

The target in assay [17] is Cytochrome P450 2C19 (Homo sapiens) (UniProt P33261). The assay can be described thus: qHTS Assay for Inhibitors and Substrates of Cytochrome P450 2C19 (AID 899). Further: potency means the concentration at half of the fitted maximal effect; nearly all actives have a fitted effect of over 60% in size. The settings on record: recombinant CYP2C19, luciferin-H EGE luminescence; series mostly up to 57.1 µM. The method in brief: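 Luminescent read-out of luciferin formed from Luciferin-H EGE (10uM, equal to KM). Enzyme 5nM in 50mM KPO4; compound added, 10 min at 37C, then NADPH regenerating system for 60 min at 37C. Full inhibition defined by 57uM ketoconazole.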
Cytochrome P450 2C19 (Homo sapiens), sequence (P33261 whole entry, looked up): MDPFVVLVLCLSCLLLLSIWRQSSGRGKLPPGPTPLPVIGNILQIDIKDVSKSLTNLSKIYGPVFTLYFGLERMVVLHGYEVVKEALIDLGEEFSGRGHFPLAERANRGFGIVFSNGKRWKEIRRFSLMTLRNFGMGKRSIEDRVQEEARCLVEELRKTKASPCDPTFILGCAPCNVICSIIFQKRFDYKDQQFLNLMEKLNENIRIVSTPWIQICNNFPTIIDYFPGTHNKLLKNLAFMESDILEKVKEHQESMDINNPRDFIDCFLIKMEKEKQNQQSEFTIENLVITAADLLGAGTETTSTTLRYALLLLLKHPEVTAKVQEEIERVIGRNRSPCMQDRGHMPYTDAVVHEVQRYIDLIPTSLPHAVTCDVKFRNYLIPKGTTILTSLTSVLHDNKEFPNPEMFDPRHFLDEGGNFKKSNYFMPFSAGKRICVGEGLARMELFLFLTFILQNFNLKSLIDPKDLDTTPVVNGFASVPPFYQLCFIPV

For assay [18], the target named is Cytochrome P450 2D6 (Homo sapiens) (UniProt P10635). The assay can be described thus: qHTS Assay for Inhibitors and Substrates of Cytochrome P450 2D6 (AID 891). Further: potency means the concentration at half of the fitted maximal effect; nearly all actives have a fitted effect of over 60% in size. The settings on record: recombinant CYP2D6, luciferin-ME EGE luminescence; series mostly up to 57.1 µM. The method in brief:
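Luminescent read-out of luciferin formed by 5 nM human CYP2D6 demethylating 30 uM Luciferin-ME EGE (Km level) over 60 min at room temperature after NADPH regeneration addition. Data normalized to full inhibition by 1.43 uM quinidine.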

Unmarked numbers belong to inactive results. Results filed as inconclusive are left out. Activity calls are given as the source filed them. Unless noted, the call rests on the fitted dose curve; in most records, active means well fitted curve in the direction sought with a large enough effect; inconclusive means small, poorly fitted or top-dose-only effect, or another doubt; inactive means no such curve, though single readings can be large; an effect the other way counts as inactive or inconclusive.

Dual specificity protein kinase CLK4 (Homo sapiens), sequence (Q9HAZ1 whole entry, looked up): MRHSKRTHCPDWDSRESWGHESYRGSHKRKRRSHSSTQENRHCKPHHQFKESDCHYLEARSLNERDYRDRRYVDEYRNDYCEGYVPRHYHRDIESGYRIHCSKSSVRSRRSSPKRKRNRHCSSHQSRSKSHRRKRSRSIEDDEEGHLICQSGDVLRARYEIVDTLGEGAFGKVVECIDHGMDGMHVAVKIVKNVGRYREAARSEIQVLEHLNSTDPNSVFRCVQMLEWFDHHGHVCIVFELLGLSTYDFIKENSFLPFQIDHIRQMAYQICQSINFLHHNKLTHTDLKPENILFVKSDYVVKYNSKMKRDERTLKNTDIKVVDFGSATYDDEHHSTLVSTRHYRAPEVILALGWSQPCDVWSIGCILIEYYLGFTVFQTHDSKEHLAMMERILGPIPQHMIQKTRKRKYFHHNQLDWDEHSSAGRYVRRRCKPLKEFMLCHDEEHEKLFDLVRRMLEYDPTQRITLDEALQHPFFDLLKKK
Ubiquitin carboxyl-terminal hydrolase 1 (Homo sapiens), sequence (O94782 whole entry, looked up): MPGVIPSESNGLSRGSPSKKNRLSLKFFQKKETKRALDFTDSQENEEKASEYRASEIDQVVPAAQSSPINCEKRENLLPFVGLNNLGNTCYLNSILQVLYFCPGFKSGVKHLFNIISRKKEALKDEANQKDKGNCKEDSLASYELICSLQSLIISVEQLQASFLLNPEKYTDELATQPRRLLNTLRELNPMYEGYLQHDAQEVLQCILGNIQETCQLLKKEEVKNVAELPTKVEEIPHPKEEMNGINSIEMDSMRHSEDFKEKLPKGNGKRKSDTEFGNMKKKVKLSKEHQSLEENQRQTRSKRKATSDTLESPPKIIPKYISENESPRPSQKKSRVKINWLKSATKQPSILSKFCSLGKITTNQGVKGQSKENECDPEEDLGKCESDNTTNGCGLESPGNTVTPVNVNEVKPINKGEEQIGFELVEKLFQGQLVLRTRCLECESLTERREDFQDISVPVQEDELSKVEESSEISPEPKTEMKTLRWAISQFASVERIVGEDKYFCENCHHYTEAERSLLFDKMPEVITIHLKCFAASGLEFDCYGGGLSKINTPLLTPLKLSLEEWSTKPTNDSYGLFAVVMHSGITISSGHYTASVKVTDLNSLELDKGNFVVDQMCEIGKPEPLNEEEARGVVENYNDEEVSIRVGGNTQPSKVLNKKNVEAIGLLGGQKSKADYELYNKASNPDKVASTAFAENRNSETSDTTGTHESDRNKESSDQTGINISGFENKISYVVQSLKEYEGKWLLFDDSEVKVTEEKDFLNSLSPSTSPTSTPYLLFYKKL
Cytochrome P450 1A2 (Homo sapiens), sequence (P05177 whole entry, looked up): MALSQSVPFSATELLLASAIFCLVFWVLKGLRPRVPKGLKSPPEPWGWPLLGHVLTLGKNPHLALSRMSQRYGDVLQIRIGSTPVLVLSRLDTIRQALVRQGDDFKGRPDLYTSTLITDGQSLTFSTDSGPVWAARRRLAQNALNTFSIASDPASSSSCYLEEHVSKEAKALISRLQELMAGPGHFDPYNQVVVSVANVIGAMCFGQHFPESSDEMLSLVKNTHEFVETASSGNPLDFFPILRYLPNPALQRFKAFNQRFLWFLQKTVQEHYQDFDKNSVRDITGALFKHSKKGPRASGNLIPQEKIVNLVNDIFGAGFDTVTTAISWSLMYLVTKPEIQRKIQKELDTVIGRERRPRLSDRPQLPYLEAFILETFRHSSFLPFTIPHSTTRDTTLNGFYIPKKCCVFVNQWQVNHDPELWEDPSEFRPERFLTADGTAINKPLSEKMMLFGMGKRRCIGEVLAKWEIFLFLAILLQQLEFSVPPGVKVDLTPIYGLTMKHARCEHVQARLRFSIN

Turning to `COc1ccc(-c2nc3cnc(OC)nc3n(C)c2=O)cc1`, the Potency in assay [1] was > 11.4 µM; in assay [3], 2.51 µM (active); in [6], > 9.22 µM; in [7], > 46 µM. Further, the activity change, negative = inhibition in [2] was 8.21%; in [4], -0.516%. Besides, in assay [5], the activity, negative = inhibition was 15.6%. Besides, the Potency result in assay [8], in assay [9], in assay [10], in assay [11], in assay [12] and in [13] was “inactive” each time. Further, the Potency entry in assay [14] is “inactive”. For the same molecule, the outcome in assay [15] was inactive.
Turning to `FC(F)(F)c1ccccc1-c1cncnc1NCc1cccnc1`, the Potency in assay [1] was > 11.4 µM; in assay [3] it was 20 µM (active); in assay [6] it was > 46 µM; in assay [7] it was > 46 µM; in [16], 0.631 µM (active); in assay [17], 2.51 µM (active). The activity change, negative = inhibition in [2] is -13.4%; in assay [4], -6.58%. Moreover, in assay [5], the activity, negative = inhibition was -1.05%. Moreover, the Potency result in [8], in [9], in assay [10], in assay [11], in assay [12] and in assay [13] was “inactive” in each case. The Potency result in assay [14] is “inactive”. For the same molecule, the outcome in assay [15] was inactive.
Consider `COc1ccc(CNc2ncncc2-c2ccccc2C(F)(F)F)c(OC)c1`, for which the Potency was > 11.4 µM in assay [1]; 15.8 µM (active) in assay [3]; > 46 µM in assay [6]; > 46 µM in [7]; 0.316 µM (active) in assay [16]; 0.398 µM (active) in [18]. Further, in assay [17], the Potency was 1.58 µM (active). Further, the activity change, negative = inhibition was -23.4% in assay [2] and -7.18% in assay [4]. Further, the activity, negative = inhibition in [5] is 2.4%. Besides, the Potency result in assay [8], in [9], in [10], in [11], in assay [12] and in assay [13] was “inactive” in each case. Further, the Potency result in assay [14] was “inactive”. Besides, in assay [15], the result was inactive.
For the molecule `Cc1noc(C)c1-c1nccc(N(C)C)n1`, the Potency in assay [1] was > 11.4 µM; in assay [3], 0.631 µM (active); in [6] it was > 46 µM; in assay [7] it was > 46 µM. Besides, the activity change, negative = inhibition in assay [2] was 2.07%; in [4], -4.83%. Further, the activity, negative = inhibition in assay [5] is 15.8%. For the same molecule, the Potency result in [8], in assay [9], in assay [10], in assay [11], in assay [12] and in [13] was “inactive” throughout. Further, the Potency entry in [14] is “inactive”. The outcome in [15] was inactive.
`Cc1cnc(CNc2ncncc2-c2ccccc2Cl)cn1`: the Potency in assay [1] was > 11.4 µM; in [3] it was 15.8 µM (active); in assay [6], > 46 µM; in assay [7], > 46 µM. The activity change, negative = inhibition in assay [2] was -2.38%; in assay [4] it was 13.7%. Moreover, the activity, negative = inhibition in assay [5] was -0.675%. Also, the Potency result in assay [8], in [9], in assay [10], in assay [11], in [12] and in [13] was “inactive” throughout. In assay [14], the Potency result was “inactive”. Besides, in [15], the outcome was inactive.
